12 compounds from PubChem BioAssay can be followed below.

Experiment [1] concerns the target Albumin (Bos taurus) (UniProt P02769). As to the kind of experiment: compounds binding labelled BSA control protein – biochemical, small-molecule microarray, Alexa647 label, 635/667 nm fluorescence, artefact control for SMM control protein annotation, profiling panel (AID 1118).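 Further: score merges 667 nm emission intensity and signal-to-noise per printed compound spot.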 The settings on record: BSA-A647 binding, fluorescence 635 nm, higher = more signal.
The nature of experiment [2]: probe aXIP binding to arrayed compounds – biochemical, NeuroSMM set, 635/667 nm fluorescence, primary screen (AID 1119).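 Further: probe is the protein aXip251-270 applied at 1 µg/mL to compound-printed slides; binding of probe to printed compounds measured as 667 nm fluorescence plus signal to noise.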 The settings on record: small-molecule microarray, higher = more signal, called active from +8 up or from −8 down.
Experiment [3] can be described thus: probe aNOTCH3 binding on compound microarray – biochemical, small-molecule microarray, 635/667 nm fluorescence, primary screen (AID 1120).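 Further: probe is a biotin-tagged antibody raised against NOTCH3 rather than NOTCH3 protein; score merges spot fluorescence near 667 nm with spot signal to noise.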 The settings on record: higher = more signal.
The nature of experiment [4]: probe aNOTCH2 binding on compound microarray – biochemical, small-molecule microarray, 635/667 nm fluorescence, primary screen (AID 1121).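 Further: score merges feature fluorescence read at 667 nm with its signal to noise.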 As to conditions: higher = more signal.
Experiment [5] concerns the target Carbonic anhydrase 2 (Homo sapiens) (UniProt P00918). As to the kind of experiment: compounds binding carbonic anhydrase 2 – biochemical, small-molecule microarray, Alexa647-labelled CAII, profiling panel (AID 1122). The settings on record: CAII-A647 binding fluorescence, higher = more signal.
A short description of experiment [6]: COS7 lysate on small-molecule microarray, probe aHis, 635 nm (AID 1123).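 Further: z-score combines 667nm fluorescence intensity with signal-to-noise per printed compound spot.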 The settings on record: COS7 cell lysate, fluorescence, higher = more signal.
The nature of experiment [7]: probe aLAP1 signal on lysate-treated microarray – cell lysate, small-molecule microarray, COS7 lysate, primary screen (AID 1124).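 Further: lysate comes from COS7 cells expressing LAP1 and is applied at 0.3 µg/mL; score merges spot fluorescence near 667 nm with signal-to-noise over triplicate slides.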 As to conditions: probe aLAP1, fluorescence, higher = more signal.
The test system of experiment [8] is Sam68 (KHDRBS1). As to the kind of experiment: compounds binding KHDRBS1 protein – biochemical, small-molecule microarray, 635 nm fluorescence, primary screen (AID 1125).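 Further: score merges 667 nm channel intensity with signal to noise over triplicate slides.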 As to conditions: higher = more signal.
The test system of experiment [9] is Chordin-like protein 2 (CHRDL2). As to the kind of experiment: compounds binding chordin-like 2 – biochemical, small-molecule microarray, 635 nm fluorescence, primary screen (AID 1126).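 Further: printed compound slides probed with Chrdl2 protein at 4 µg/mL for 1 h at 4 C; score merges 667 nm emission intensity with signal to noise over three replicate slides.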 As to conditions: fluorescence 635 nm, higher = more signal.
The target of experiment [10] is Concanavalin-A (Canavalia ensiformis) (UniProt P02866). As to the kind of experiment: compounds binding concanavalin A lectin – biochemical, small-molecule microarray, Alexa647 label, 635 nm, artefact control for SMM control protein annotation, primary screen (AID 1127).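 Further: z combines 667 nm emission intensity with signal-to-noise across three replicate slides.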 The settings on record: ConA-A647 binding fluorescence, higher = more signal.
Chain of Concanavalin-A (Canavalia ensiformis) (P02866 whole entry, looked up): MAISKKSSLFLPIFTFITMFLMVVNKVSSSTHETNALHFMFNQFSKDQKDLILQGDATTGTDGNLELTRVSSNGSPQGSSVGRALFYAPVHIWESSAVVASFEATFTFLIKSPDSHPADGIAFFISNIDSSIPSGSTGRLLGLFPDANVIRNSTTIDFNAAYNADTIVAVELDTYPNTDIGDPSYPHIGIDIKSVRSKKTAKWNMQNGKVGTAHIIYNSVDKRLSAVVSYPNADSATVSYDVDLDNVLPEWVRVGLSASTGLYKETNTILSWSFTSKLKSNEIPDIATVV

Calls of active or inactive are those of the source.

Chain of Albumin (Bos taurus) (P02769 whole entry, looked up): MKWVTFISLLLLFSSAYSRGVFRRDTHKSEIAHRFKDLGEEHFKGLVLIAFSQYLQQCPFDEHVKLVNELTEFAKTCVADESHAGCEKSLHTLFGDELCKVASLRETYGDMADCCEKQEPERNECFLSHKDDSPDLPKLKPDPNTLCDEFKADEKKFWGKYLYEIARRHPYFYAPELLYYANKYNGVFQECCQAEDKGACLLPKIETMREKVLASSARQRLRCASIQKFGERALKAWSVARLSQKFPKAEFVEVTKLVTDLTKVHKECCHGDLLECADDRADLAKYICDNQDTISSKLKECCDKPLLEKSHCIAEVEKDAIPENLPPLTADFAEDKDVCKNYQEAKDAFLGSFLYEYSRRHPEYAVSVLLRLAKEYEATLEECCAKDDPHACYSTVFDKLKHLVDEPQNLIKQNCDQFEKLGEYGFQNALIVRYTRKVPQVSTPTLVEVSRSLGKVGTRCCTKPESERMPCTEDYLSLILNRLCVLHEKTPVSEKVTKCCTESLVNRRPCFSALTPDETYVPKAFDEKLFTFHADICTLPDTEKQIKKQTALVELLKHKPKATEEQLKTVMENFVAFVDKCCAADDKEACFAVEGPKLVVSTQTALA

With `COC(=O)CC=C[C@@H](C)[C@@H](C=NO[C@@H]1O[C@H](COC(C)=O)[C@@H](OC(C)=O)[C@H](OC(C)=O)[C@H]1OC(C)=O)OC`, the composite z-score was 0.216 in experiment [1]; 0.0303 in experiment [3]; -0.0294 in experiment [4]; -0.605 in [5]; -0.152 in experiment [6]; 0.124 in [7]. For the same compound, the composite z-score in [8] is 0.702; in [9], -0.0703; in [10], -1.33. Also, the composite Z-score in experiment [2] was -0.421 (inactive).
For `COc1ccc(O[C@@H]2[C@H](O)CO[C@H]2C=Cc2ccccc2)cc1`, the composite z-score in experiment [1] is 0.529; in experiment [3], -0.0647; in [4], -0.0488; in [5] it was -0.338; in experiment [6] it was 0.0177; in [7], -0.798. In addition, the composite z-score in [8] was 0.116; in [9], -0.28; in experiment [10], -0.283. Also, the composite Z-score in [2] is -0.176 (inactive).
Regarding `O=C1[C@H]2[C@H]3[C@H](O)[C@H](O)CC(=NOCc4ccccc4)[C@H]3CC[C@H]2C(=O)N1Cc1ccc2c(c1)OCO2`, the composite z-score in [1] was 0.116; in experiment [3] it was 0.0116; in [4], -0.146; in experiment [5] it was -0.0448; in experiment [6] it was 1.1; in experiment [7], 0.148. Also, the composite z-score in [8] is -0.18; in [9], 0.408; in experiment [10] it was -0.261. In addition, in experiment [2], the composite Z-score is -0.192 (inactive).
With `CC(C)=CCCC(C)=CCON=C1C[C@@H](O)[C@@H](O)[C@@H]2[C@@H]3C(=O)N(C(C)(C)C)C(=O)[C@@H]3CC[C@H]12`, the composite z-score in experiment [1] was 0.161; in [3], 0.149; in experiment [4], -0.0846; in experiment [5], 0.0334; in [6], 0.043; in experiment [7], 0.373. The composite z-score stood at 0.293 in experiment [8], 0.346 in experiment [9] and 0.198 in [10]. Besides, the composite Z-score in experiment [2] is 1.26 (inactive).
For the compound `CON=C(C)CCC(=O)OC[C@H]1O[C@H](c2ccccc2)C=C[C@@H]1Oc1ccc(OC)cc1`, the composite z-score was 0.443 in experiment [1]; -0.0687 in experiment [3]; -0.146 in [4]; -0.185 in experiment [5]; -0.0845 in experiment [6]; 0.2 in experiment [7]. The composite z-score in [8] was -0.209; in experiment [9], 0.406; in experiment [10], 0.0078. Also, the composite Z-score in experiment [2] is -0.222 (inactive).
For the compound `CCOC(=O)[C@H](CC(C)C)NC(=O)CCC1CC(OC(=O)NCc2cccc3ccccc23)CC2(CCCC(COC(=O)NCc3cccc(C(F)(F)F)c3)O2)O1` (stereo not given in full), the composite z-score in experiment [1] is -0.105; in experiment [3], -0.0113; in experiment [4] it was -0.146; in [5], -0.0249; in [6], 0.0261; in experiment [7], 0.127. The composite z-score in [8] turned out to be 0.046; in experiment [9], 0.964; in [10], 0.139. In addition, the composite Z-score in experiment [2] was 0.041 (inactive).
On to `CO[C@@H]1COC(=O)[C@@H](C)NC(=O)CC=C[C@@H](C)[C@H](NS(=O)(=O)c2ccc(C)cc2)COC(=O)[C@H](C)NC(=O)CC=C[C@H]1C`, for which the composite z-score in experiment [1] was -1.05; in [3], -0.0647; in experiment [4] it was -0.184; in experiment [5] it was -0.333; in experiment [6], -0.634; in experiment [7], -0.192. The composite z-score is 0.643 in experiment [8], 1.16 in [9] and -1.05 in experiment [10]. In experiment [2], the composite Z-score is 1.05 (inactive).
In the case of `CO[C@@H]1C=CCC(=O)N2CCC[C@H]2C(=O)OC[C@@H](C)C(=O)OC[C@H]1C`, the composite z-score was -0.709 in experiment [1]; 0.138 in experiment [3]; -0.0109 in experiment [4]; -0.31 in [5]; -0.0865 in experiment [6]; -0.176 in [7]. Moreover, the composite z-score in [8] was 0.465; in [9], 1.05; in [10], -1.08. Moreover, in [2], the composite Z-score is 1.36 (inactive).
Take `C[C@@H](c1ccccc1)N1C(=O)[C@H]2[C@H]3[C@H](O)[C@H](O)CC(=NO[C@@H]4O[C@H](CO)[C@@H](O)[C@H](O)[C@H]4O)[C@@H]3CC[C@H]2C1=O`: the composite z-score in experiment [1] is 0.423; in experiment [3], 0.0996; in [4] it was -0.109; in experiment [5], -0.157; in experiment [6], 0.335; in experiment [7], -0.0315. In addition, the composite z-score in experiment [8] was determined as 0.258; in [9] it was 0.25; in experiment [10] it was 0.411. For the same compound, the composite Z-score in [2] was -0.766 (inactive).
Turning to `CCOC(=O)[C@H](Cc1ccccc1)NC(=O)CCC1CC(OC(=O)NCc2cccc3ccccc23)CC2(CCCC(COC(=O)NCc3ccccc3)O2)O1` (stereo not given in full), the composite z-score in [1] is 0.561; in [3], -0.0204; in experiment [4], -0.155; in experiment [5] it was 0.452; in [6], 1.06; in [7] it was -0.398. The composite z-score in experiment [8] worked out at 0.712; in experiment [9], 0.0223; in experiment [10] it was 0.649. Also, the composite Z-score in experiment [2] is -0.0662 (inactive).
Turning to `CCOC(=O)[C@H](CC(C)C)NC(=O)CCC1CC(OC(=O)NCCc2ccc(F)cc2)CC2(CCCC(COC(=O)NCCC(C)C)O2)O1` (stereo not given in full), the composite z-score in [1] was 0.281; in experiment [3], 0.128; in experiment [4], -0.177; in experiment [5], 0.269; in [6], 0.596; in experiment [7] it was -0.14. The composite z-score is -0.163 in experiment [8], 0.301 in [9] and 0.816 in experiment [10]. The composite Z-score in [2] was -0.375 (inactive).
Turning to `C[C@H]1CC[C@H]2C(=O)OC(CO)CN2[C@@H]1c1ccc(Br)cc1` (stereo not given in full), the composite z-score was 0.0691 in experiment [1]; -0.0647 in experiment [3]; -0.192 in [4]; -0.244 in experiment [5]; -0.416 in [6]; -0.311 in experiment [7]. Besides, the values for the composite z-score in experiment [8], in [9] and in [10] were 0.253, 0.453 and -0.17, respectively. Besides, the composite Z-score in experiment [2] was 0.456 (inactive).
